# According to the supplement of paper PMC10849652:
# Targets with a hit are over-represented here; the source holds about 8,800 in all. About 0.5% of all pairs of compound and target were hits. Unmarked numbers belong to inactive results.
# Key:
# Test in all cases: log2 fold change, soluble protein after heating vs DMSO (PISA); higher = thermal stabilisation; K562 lysate, 10 uM; active = over 0.2 and 3.5 SD of the protein, either way, in both replicates (recomputed)
# ibrutinib = compound: C=CC(=O)N1CCC[C@@H](n2nc(-c3ccc(Oc4ccccc4)cc3)c3c(N)ncnc32)C1 [ibrutinib]
# Procedure, shortened: (§1)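 Soluble protein was defined as the supernatant remaining after 21,000xg for 90 min, following pooling of heated aliquots and adjustment to 0.5% NP-40 at 4°C. Before that, crude K562 extract at 1 mg/mL protein in PBS pH 7.4 with 1 mM MgCl2 was treated with 10 μM compound for 30 min and heated for 3 min across 48°C-58°C. Quantification used TMTpro 16plex LC-MS/MS with channel sums equalised, and values are log-two fold changes in thermal stability relative to solvent controls from duplicates.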
# [1] = compound: CC(=O)c1cnc2ccc(-c3cc(Cl)c(O)c(Cl)c3)nc2c1N[C@H]1CC[C@H](CN(C)C)CC1
# Procedure, shortened: as §1
# ralimetinib = compound: CC(C)(C)Cn1c(N)nc2ccc(-c3[nH]c(C(C)(C)C)nc3-c3ccc(F)cc3)nc21 [ralimetinib]
# Procedure, shortened: as §1
# [2] = compound: CC(C)(O)CC(=O)NCCn1ccc2ncnc(Nc3ccc(Oc4cccc(C(F)(F)F)c4)c(Cl)c3)c21
# Procedure, shortened: as §1
# [3] = compound: CC(C)C1=C2N=C(C=C(N2N=C1)NCC3=CC=CC=C3)NCCCCCCN
# Procedure, shortened: as §1
# [4] = compound: CC1=C(C(CC(=O)N1)C2=CC=C(C=C2)C(F)(F)F)C(=O)NC3=C(C=C4C(=C3)C=NN4)F
# Procedure, shortened: as §1
# [5] = compound: CC1=C(C2=C(C=C1)C(=O)C3=CC=CC=C3N2CCCN)C
# Procedure, shortened: as §1
# [6] = compound: CC1=C(C=C(C=C1)NC(=O)C2=CC(=CC=C2)C(C)(C)C#N)NC3=CC4=C(C=C3)N=CN(C4=O)C
# Procedure, shortened: as §1
# [7] = compound: CC1=C(C=C(C=C1)NC(=O)C2=CC(=CC=C2)N(C)C)NC(=O)C3=CC=C(C=C3)O
# Procedure, shortened: as §1
# [8] = compound: CC1=CC=C(C=C1)SC2=C3C=C(SC3=CN=C2)C(=O)N
# Procedure, shortened: as §1
# vemurafenib = compound: CCCS(=O)(=O)Nc1ccc(F)c(C(=O)c2c[nH]c3ncc(-c4ccc(Cl)cc4)cc23)c1F [vemurafenib]
# Procedure, shortened: as §1
# [9] = compound: CCCS(=O)(=O)Nc1ccc(F)c(C(=O)c2c[nH]c3ncc(Cl)cc23)c1F
# Procedure, shortened: as §1
# barasertib = compound: CCN(CCCOc1ccc2c(Nc3cc(CC(=O)Nc4cccc(F)c4)[nH]n3)ncnc2c1)CCOP(=O)(O)O [barasertib]
# Procedure, shortened: as §1
# [10] = compound: CC[C@@H]1C(=O)N(C)c2cnc(Nc3ccc(C(=O)NC4CCN(C)CC4)cc3OC)nc2N1C1CCCC1
# Procedure, shortened: as §1
# volasertib = compound: CC[C@@H]1C(=O)N(C)c2cnc(Nc3ccc(C(=O)N[C@H]4CC[C@H](N5CCN(CC6CC6)CC5)CC4)cc3OC)nc2N1C(C)C [volasertib]
# Procedure, shortened: as §1
# [11] = compound: CCn1c(C(=O)N(C2CC2)C2CC2)cc2c3c(ncn3C)c(Nc3cc(C)n(C)n3)nc21
# Procedure, shortened: as §1
# [12] = compound: CCn1cc(-c2ccnc3[nH]c(-c4cccc(CN(C)C)c4)cc23)c(-c2ccc(NC(=O)N(C)C)cc2)n1
# Procedure, shortened: as §1
# [13] = compound: CN1CCC(CNc2ccc3ncc(-c4cccc(OC(F)(F)F)c4)n3n2)CC1
# Procedure, shortened: as §1
# saracatinib = compound: CN1CCN(CCOc2cc(OC3CCOCC3)c3c(Nc4c(Cl)ccc5c4OCO5)ncnc3c2)CC1 [saracatinib]
# Procedure, shortened: as §1
# sotrastaurin = compound: CN1CCN(c2nc(C3=C(c4c[nH]c5ccccc45)C(=O)NC3=O)c3ccccc3n2)CC1 [sotrastaurin]
# Procedure, shortened: as §1
# Sequence of UniProt Q9UNA0 (Q9UNA0 whole entry, looked up): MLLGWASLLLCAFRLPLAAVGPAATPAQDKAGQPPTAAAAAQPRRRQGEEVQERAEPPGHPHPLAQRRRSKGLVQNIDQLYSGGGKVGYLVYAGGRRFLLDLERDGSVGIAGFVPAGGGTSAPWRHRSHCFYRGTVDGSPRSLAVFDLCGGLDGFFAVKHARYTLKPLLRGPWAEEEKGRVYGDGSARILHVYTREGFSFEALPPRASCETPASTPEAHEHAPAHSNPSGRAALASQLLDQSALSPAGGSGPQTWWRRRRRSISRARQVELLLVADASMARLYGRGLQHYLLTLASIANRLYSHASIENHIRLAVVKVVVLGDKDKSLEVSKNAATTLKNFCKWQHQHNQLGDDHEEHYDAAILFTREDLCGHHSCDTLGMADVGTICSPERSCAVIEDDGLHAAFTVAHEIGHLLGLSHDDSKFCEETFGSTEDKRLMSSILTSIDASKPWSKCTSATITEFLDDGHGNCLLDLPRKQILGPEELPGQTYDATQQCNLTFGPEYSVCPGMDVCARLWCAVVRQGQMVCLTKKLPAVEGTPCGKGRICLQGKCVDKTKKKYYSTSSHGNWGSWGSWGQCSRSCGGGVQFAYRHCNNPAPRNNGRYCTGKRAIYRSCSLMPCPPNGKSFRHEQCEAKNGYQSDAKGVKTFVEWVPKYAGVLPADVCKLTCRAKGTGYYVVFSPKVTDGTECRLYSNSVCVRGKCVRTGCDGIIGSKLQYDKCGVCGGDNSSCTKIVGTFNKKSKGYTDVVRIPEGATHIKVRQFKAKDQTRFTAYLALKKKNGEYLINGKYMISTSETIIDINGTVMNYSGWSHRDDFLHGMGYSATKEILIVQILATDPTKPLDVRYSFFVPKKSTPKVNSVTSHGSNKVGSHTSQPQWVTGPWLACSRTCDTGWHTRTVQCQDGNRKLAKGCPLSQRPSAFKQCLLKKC
# Sequence of UniProt Q9H1I8 (Q9H1I8 whole entry, looked up): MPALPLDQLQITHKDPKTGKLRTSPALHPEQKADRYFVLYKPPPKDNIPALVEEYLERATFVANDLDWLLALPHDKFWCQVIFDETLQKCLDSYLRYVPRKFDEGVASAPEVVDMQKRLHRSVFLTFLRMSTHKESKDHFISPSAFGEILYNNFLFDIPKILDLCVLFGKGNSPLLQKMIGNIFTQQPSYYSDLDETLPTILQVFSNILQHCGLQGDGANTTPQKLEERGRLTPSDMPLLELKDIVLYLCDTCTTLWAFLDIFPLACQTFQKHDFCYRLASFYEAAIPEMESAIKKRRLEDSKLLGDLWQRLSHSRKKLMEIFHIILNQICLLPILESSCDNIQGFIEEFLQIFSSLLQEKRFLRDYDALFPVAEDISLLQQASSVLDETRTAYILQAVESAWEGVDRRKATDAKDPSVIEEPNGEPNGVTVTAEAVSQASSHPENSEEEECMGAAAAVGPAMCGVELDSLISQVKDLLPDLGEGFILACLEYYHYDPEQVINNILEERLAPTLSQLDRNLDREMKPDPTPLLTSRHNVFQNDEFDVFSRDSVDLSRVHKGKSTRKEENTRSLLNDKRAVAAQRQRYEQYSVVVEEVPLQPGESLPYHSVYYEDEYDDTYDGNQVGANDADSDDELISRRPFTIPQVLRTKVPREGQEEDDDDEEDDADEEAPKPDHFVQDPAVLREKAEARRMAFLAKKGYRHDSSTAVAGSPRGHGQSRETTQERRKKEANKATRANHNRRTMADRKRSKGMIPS
# Sequence of UniProt P00352 (P00352 whole entry, looked up): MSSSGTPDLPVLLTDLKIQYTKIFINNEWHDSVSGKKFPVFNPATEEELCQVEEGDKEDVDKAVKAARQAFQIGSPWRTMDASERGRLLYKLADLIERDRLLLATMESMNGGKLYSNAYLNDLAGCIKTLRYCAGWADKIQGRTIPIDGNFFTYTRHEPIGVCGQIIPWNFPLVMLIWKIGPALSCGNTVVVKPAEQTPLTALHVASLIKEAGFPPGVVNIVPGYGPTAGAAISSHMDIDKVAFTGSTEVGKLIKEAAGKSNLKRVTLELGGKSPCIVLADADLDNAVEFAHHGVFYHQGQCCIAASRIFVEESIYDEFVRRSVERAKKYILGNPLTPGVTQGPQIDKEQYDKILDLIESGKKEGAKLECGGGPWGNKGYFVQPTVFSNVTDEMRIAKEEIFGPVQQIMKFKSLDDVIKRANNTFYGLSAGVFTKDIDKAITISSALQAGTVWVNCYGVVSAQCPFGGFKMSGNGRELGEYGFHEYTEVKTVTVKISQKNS
# Sequence of UniProt O95870 (O95870 whole entry, looked up): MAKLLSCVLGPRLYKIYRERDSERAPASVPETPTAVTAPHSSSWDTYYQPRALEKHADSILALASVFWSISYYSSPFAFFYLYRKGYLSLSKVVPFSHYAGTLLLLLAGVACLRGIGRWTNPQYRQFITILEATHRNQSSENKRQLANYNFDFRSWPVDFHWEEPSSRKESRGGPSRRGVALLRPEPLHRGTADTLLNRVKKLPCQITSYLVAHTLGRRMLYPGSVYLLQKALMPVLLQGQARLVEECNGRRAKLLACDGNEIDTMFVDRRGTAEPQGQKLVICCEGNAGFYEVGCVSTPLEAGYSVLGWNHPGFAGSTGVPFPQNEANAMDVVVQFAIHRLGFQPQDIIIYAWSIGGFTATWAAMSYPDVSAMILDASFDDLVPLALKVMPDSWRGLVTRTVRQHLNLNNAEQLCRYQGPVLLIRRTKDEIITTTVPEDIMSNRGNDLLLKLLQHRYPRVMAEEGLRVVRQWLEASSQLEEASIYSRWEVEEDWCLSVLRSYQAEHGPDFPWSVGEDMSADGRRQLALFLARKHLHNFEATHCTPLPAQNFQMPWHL
# Sequence of UniProt Q8IZP0 (Q8IZP0 whole entry, looked up): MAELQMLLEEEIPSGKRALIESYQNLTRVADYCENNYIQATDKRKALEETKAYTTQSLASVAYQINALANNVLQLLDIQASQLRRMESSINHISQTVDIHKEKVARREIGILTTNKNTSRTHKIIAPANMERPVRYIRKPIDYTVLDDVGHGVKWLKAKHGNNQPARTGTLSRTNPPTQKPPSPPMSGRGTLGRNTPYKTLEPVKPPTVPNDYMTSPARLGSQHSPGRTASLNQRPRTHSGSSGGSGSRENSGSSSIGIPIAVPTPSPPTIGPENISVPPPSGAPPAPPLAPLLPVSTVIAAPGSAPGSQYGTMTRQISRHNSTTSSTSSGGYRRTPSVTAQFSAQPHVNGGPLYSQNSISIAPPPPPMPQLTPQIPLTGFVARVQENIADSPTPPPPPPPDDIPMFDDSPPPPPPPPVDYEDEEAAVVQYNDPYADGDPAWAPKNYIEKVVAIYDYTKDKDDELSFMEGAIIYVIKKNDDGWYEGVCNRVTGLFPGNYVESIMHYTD
# Sequence of UniProt Q5JTZ9 (Q5JTZ9 whole entry, looked up): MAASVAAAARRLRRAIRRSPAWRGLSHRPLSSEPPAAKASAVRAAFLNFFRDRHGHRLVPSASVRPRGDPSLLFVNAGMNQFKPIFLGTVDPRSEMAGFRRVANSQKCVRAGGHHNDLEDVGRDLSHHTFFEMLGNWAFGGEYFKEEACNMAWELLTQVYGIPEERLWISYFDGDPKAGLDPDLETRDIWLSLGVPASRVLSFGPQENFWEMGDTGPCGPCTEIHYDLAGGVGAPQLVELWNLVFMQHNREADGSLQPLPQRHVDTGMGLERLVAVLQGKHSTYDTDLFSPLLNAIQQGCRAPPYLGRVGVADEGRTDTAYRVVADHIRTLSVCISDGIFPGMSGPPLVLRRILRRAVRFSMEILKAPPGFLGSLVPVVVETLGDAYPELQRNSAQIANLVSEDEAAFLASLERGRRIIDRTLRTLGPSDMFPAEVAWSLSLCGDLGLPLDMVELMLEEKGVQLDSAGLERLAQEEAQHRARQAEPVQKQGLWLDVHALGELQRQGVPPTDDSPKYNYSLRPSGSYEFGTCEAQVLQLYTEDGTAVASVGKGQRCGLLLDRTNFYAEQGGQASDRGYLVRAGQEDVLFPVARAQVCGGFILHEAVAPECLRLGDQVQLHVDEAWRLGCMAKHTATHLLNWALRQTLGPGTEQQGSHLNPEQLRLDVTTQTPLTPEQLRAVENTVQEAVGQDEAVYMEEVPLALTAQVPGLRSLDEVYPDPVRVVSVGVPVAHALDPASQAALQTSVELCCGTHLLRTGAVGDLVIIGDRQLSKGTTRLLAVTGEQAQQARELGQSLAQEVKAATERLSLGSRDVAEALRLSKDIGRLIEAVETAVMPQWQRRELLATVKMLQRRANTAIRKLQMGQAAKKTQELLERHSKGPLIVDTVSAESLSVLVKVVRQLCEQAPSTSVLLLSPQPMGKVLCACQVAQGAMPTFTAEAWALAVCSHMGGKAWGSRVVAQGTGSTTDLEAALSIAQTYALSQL
# Sequence of UniProt Q01432 (Q01432 whole entry, looked up): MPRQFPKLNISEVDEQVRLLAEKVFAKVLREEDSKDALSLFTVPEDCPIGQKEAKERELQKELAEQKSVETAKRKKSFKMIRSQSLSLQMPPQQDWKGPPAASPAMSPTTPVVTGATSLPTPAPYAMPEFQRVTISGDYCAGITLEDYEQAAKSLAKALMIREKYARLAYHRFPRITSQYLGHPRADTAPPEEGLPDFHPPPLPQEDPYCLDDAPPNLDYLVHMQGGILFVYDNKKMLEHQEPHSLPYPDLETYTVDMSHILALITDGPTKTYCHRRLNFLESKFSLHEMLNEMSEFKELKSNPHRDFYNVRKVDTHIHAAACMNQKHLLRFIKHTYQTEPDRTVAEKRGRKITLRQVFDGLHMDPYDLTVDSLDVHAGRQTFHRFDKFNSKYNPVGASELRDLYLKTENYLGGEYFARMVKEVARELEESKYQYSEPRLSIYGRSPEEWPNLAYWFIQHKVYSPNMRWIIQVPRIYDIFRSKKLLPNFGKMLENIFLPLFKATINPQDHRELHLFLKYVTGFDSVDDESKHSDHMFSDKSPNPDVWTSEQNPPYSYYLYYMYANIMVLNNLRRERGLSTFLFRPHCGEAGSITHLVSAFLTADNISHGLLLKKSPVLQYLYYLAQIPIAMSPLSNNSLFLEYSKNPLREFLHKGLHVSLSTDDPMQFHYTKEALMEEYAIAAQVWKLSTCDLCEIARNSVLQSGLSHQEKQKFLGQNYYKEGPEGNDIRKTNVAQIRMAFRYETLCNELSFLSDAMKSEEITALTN
Target,log2 fold change (ibrutinib),log2 fold change [1],log2 fold change (ralimetinib),log2 fold change [2],log2 fold change [3],log2 fold change [4],log2 fold change [5],log2 fold change [6],log2 fold change [7],log2 fold change [8],log2 fold change (vemurafenib),log2 fold change [9],log2 fold change (barasertib),log2 fold change [10],log2 fold change (volasertib),log2 fold change [11],log2 fold change [12],log2 fold change [13],log2 fold change (saracatinib),log2 fold change (sotrastaurin)
AGL (UniProt P35573),-0.007,0.01,0.048,0.018,-0.006,-0.004,0.021,-0.017,0,0.027,-0.014,0.002,-0.015,-0.063,-0.058,0.013,0.131,-0.083,0.013,0.049
AFF4 (UniProt Q9UHB7),0.172,-0.009,-0.049,0.033,-0.008,-0.028,-0.047,0.009,0.002,0.024,0.157,-0.012,-0.072,0.001,-0.019,0.023,-0.133,-0.04,-0.009,0.002
AARS2 (UniProt Q5JTZ9),0,-0.052,0.025,-0.018,0.029,0.009,0.02,-0.006,0.035,-0.03,0.041,-0.052,0.029,-0.055,-0.037,0.027,0.027,-0.053,0.003,0.031
ASCC2 (UniProt Q9H1I8),-0.328 (active),0.029,0.057,-0.041,0.012,0.004,0.02,0.01,0.064,-0.01,0.037,0.069,0.025,-0.054,-0.024,0.007,0.051,-0.103,0.04,0.027
ALDH5A1 isoform 2 (UniProt P51649),0.041,0.018,-0.015,0.001,-0.019,-0.01,0.001,0.021,-0.022,0.011,-0.016,0.011,-0.009,-0.024,-0.001,0.031,0.004,0.008,0,-0.023
ARHGEF1 (UniProt M0QZR4),-0.009,-0.001,0.009,-0.008,0.019,-0.015,0.007,0.002,0.015,0.005,0.014,0.004,0.023,-0.025,-0.041,0.014,-0.08,0.013,0.009,0.018
ALDH1A1 (UniProt P00352),0.092,0.019,0.037,0.037,-0.029,0,0.26 (active),-0.005,0.028,0.011,-0.027,0.001,-0.014,-0.016,-0.005,-0.052,0.051,-0.09,0.272,0.001
ALDH6A1 (UniProt Q02252),0.128,-0.006,-0.064,-0.043,0.008,-0.088,-0.191,0.025,-0.066,-0.02,0.055,0.027,0.043,-0.009,-0.025,0.015,-0.111,0.022,-0.324 (active),-0.082
ABHD16A (UniProt O95870),-0.01,0.004,0.029,0.018,0.027,-0.022,0.03,-0.031,-0.077,-0.011,0.074,0.012,0.026,0.141,0.002,-0.059,-0.001,0.019,0.021,0.051
ACTG1 (UniProt I3L4N8),0.191,0.053,-0.019,0.065,-0.184,0.038,-0.677 (active),-0.181,-0.006,0.033,0.131,-0.062,0.218,-0.208,-0.006,-0.384,0.94,-0.091,-0.002,0.001
ACSL4 (UniProt O60488),0.035,-0.012,0.051,-0.022,-0.015,0.027,-0.079,-0.044,0.052,0.021,0.061,-0.007,-0.006,-0.029,-0.001,0.036,0.008,-0.02,0.047,0.043
ADK (UniProt P55263),-0.028,0.107,0.313,-0.027,-0.05,-0.073,-0.059,-0.007,-0.008,-0.005,-0.052,-0.036,-0.054,0.458 (active),0.437 (active),-0.027,0.044,0.155,0.043,0.343
ABI1 isoform 9 (UniProt Q8IZP0),0.034,0.023,-0.031,-0.005,0.031,-0.02,-0.008,0.024,-0.012,0.003,-0.021,0.005,-0.01,0.052,-0.038,-0.001,-0.116,0.217,-0.029,-0.019
ADAMTS5 (UniProt Q9UNA0),0.032,-0.057,-0.016,-0.186,-0.011,0.008,-0.067,0.093,-0.031,-0.076,0.063,0.047,0.038,0.066,0.038,-0.15,-0.939 (active),0.292,0.083,-0.045
AKT2 (UniProt P31751),-0.016,0.006,0.026,0.006,-0.006,0.011,0.007,0.005,-0.004,-0.044,0.008,0,-0.026,-0.024,-0.031,0.025,0.007,0.004,-0.011,0.017
AMPD3 isoform 4 (UniProt Q01432),0.05,0.001,0.037,-0.041,-0.019,-0.029,0.011,0.006,-0.004,-0.005,-0.021,0.005,0.017,-0.033,-0.026,-0.029,0.1,-0.046,0.043,0.024
